# The list is not random: actives were taken first. Their share in the collection is about 7.4%.
# NPC1 prom act: NPC1 promoter activation. Huh7 NPC1 promoter luciferase reporter, 24 h. Potency, µM (doses to about 9.22 µM), hits mostly activators. 320,000 compounds, 2.4% hits; also: nearly all actives have a fitted effect of over 60% in size
#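 Luminescence from an NPC1 promoter-driven luciferase reporter in stably transfected Huh7 cells was measured after 24 h compound treatment at 37 °C, followed by 10 min ambient incubation with luciferase detection reagent.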
# SMN2 splice enh: increases expression of the SMN2 splice variant; HEK293 SMN2-luciferase splicing reporter, luminescence, 30-36 h; Potency, µM (highest dose often 46.1 µM), usual class: activators; 210,000 compounds, 2.8% hits; AID 1458; also: nearly all actives have a fitted effect of over 55% in size
#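 HEK293 cells carry an SMN2 minigene-luciferase reporter in which exon 7 inclusion puts luciferase in frame. Cells were seeded at 2000 cells/well, attached for 10-12 hours, then exposed to compounds for 30-36 hours at 37C before ONE-Glo luminescence.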
# ELG1 genotox: genotoxicity induction in ELG1-luciferase HEK293T cells; HEK293T ELG1-luciferase reporter, luminescence, 16 h; Potency, µM (titrated, usually from 46 µM), hits mostly activators; 330,000 compounds, 1.3% hits; AID 504466; also: nearly all actives have a fitted effect of over 60% in size
#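 Genotoxic stress is detected as increased luminescence from luciferase-tagged ELG1 in HEK293T cells, measured with ONE-Glo after a 16 hr treatment at 37 °C.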
# Luc counter: counter-screen: inhibitors of Kinase-Glo firefly luciferase | Q27757 | Kinase-Glo luciferase, ATP luminescence, 8 min | 200,000 compounds, 0.28% hits | Potency, µM (series often up to 38.3 µM), actives largely listed as inhibitors; also: nearly all actives have a fitted effect of over 60% in size
#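 Compound is pinned into ATP-containing buffer (10 uM ATP, imidazole pH 7.2, 7 mM MgCl2). Kinase-Glo luciferase reagent is then added. Light output is recorded following an 8-min room-temperature incubation.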
# Rab9 promoter act: Rab9 promoter activation. Huh7 Rab9 promoter-luciferase reporter, luminescence, 24 h. Potency, µM (highest dose often 9.22 µM), usual class: activators. 320,000 compounds, 2.8% hits. AID 485297; also: nearly all actives have a fitted effect of over 60% in size
#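 Luminescence from Amplite-detected luciferase (10 minutes, ambient) reports Rab9 promoter activation. Before that, stable Rab9-luciferase Huh7 cells (1500/well, reduced-serum OP-MEM I plus 10% FBS) were exposed to compound for 24 hours at 37C.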
# FLuc counter: firefly luciferase modulation, counter-screen for miR-21 project; P08659; purified FLuc, Km substrates, luminescence inhibition; Potency, µM (top dose mostly 57.5 µM), hits mostly inhibitors; 360,000 compounds, 6.9% hits; also: nearly all actives have a fitted effect of over 55% in size
# Target sequence (P08659 whole entry, looked up): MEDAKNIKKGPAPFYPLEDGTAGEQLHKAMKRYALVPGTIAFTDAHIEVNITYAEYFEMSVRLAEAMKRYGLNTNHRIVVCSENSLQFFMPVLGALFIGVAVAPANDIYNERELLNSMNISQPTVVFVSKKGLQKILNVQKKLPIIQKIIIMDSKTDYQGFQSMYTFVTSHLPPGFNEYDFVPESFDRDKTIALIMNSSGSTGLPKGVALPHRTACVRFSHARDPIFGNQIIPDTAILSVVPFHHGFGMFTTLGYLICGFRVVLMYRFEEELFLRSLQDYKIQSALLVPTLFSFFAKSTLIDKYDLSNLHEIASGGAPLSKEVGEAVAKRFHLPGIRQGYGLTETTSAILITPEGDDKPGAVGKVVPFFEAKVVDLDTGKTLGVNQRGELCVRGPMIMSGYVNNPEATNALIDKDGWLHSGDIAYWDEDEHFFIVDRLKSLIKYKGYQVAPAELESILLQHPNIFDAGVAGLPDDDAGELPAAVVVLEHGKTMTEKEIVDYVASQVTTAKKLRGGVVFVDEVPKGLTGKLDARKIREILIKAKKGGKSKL
#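 Purified P. pyralis luciferase (10nM final) with 10uM D-luciferin and 10uM ATP (Km levels) in 50mM Tris acetate pH 7.5, 10mM Mg acetate, 0.01% Tween-20, 0.05% BSA; qHTS 6-point titration, ~60 µM downward; luminescence read.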
# A number is an active result; i = inactive; ? = inconclusive; nt = not tested or not shown; [ ] = another dose, or the depositor's remark. Calls follow the shape of the dose curve; as a rule, active = well fitted curve in the direction sought with a large enough effect; inconclusive = small, poorly fitted or top-dose-only effect, or another doubt; inactive = no such curve, though single readings can be large; an effect the other way counts as inactive or inconclusive.
SMILES,NPC1 prom act,SMN2 splice enh,ELG1 genotox,Luc counter,Rab9 promoter act,FLuc counter
c1ccc(-c2nc(NCC3CCCO3)c3oc4ccccc4c3n2)cc1 (stereo not drawn),i,i,i,i,i,15µM
O=C(/C=C/c1ccccc1F)c1ccoc1,i,i,i,i,i,12µM
C=CCOc1ccc(/C=C(\C#N)C(=O)Nc2ccccn2)cc1OC,i,nt,i,nt,i,i
COc1ccc(C2CC(=O)N(C)c3ccccc3S2)cc1 (stereo not drawn),i,i,18.3µM,i,i,23.9µM
COCCCNC(=O)CCCN1C(=O)CCn2nc(-c3cn(C)c4ccccc34)cc21,nt,nt,nt,nt,nt,i
COc1ccc(Nc2nc(-c3cc4cccc(OC)c4oc3=O)cs2)cc1,i,i,i,i,i,i
Cc1nn(CCOc2ccccc2)c(=O)n1-c1c(F)cccc1F,2.8µM,13µM,?,i,4µM,24µM
COc1ccc(/C=C/C(=O)Nc2cccc(C(C)=O)c2)cc1,?,11µM,i,i,?,0.95µM
Cc1ccc(NC(=O)c2oc3ccccc3c2NC(=O)c2ccc(F)c(F)c2)cc1,nt,i,nt,nt,nt,i
O=C(COc1ccc(Cl)cc1)NNC(=O)c1cccnc1,i,i,i,i,i,i
O=C(Nc1ccc(Cl)cc1Cl)c1n[nH]c(Cn2cncn2)n1,i,i,?,i,i,4.26µM
COc1cccc(N/C(C)=C/C(=O)c2ccc(Br)cc2)c1,?,17.8µM,?,i,?,5.36µM
COc1ccc(NC(=O)c2csc3c2CCCCC3)c(OC)c1,i,i,i,i,i,?
NS(=O)(=O)c1ccc(CCNS(=O)(=O)Cc2ccc(Cl)cc2)cc1,i,nt,i,nt,i,i
Cc1cccnc1NC(=O)c1ccc2c(c1)NC(=O)C(C)S2 (stereo not drawn),i,nt,?,nt,i,17µM
Cc1ncc(CN=Cc2ccc(Cl)cc2)c(N)n1,i,i[9.22 µM],i,i[7.66 µM],i,i
CCc1ccc(-c2csc(NC(=O)COC(=O)CCc3nc4ccccc4s3)n2)cc1,2.8µM,5.6µM,?,i,3.2µM,?
O=C(NNC(=O)c1ccc(Br)s1)c1csc(N2CCOCC2)n1,i,nt,i,nt,i,i
Cc1ccc(Nc2nc(COC(=O)COc3ccc(C=O)cc3)cs2)cc1,?,35µM,?,i,?,2.7µM
CC1CCN(C(=O)COC(=O)c2cccc(S(=O)(=O)N(C)c3ccccc3)c2)CC1,i,nt,i,nt,i,10.7µM
CC(=O)N1c2ccc(S(=O)(=O)NCCC(=O)N3CCC(C)CC3)cc2CC1C (stereo not drawn),i,nt,i[9.26 µM],nt,i,i
CCN1CCN(c2csc3ccc(C)cc3c2=O)CC1,nt,nt,nt,nt,nt,12µM
CCOc1ccc2nc(NC(=O)c3nc(SC(C)C)ncc3Cl)sc2c1,nt,i,nt,nt,nt,i
COCCNC(=O)CSc1cn(CC(=O)N2CCCCCC2)c2ccccc12,nt,nt,nt,nt,nt,i
CCNC(=O)COC(=O)c1cc(-c2ccc(OC)cc2)nc2ccccc12,i,i,i,i,i,5.36µM
SMILES,NPC1 prom act,SMN2 splice enh,ELG1 genotox,Luc counter,Rab9 promoter act,FLuc counter
Cc1cccc(/C(N)=N/OC(=O)c2ccc(Cl)cc2Cl)c1,0.13µM,5µM,?,?,0.32µM,0.48µM
COc1ccc(-n2cc(CNCC3CCOCC3)c(-c3cccc(F)c3)n2)cc1,i,nt,i,i,i,?
CCc1ccc(/C=C2/SC(=S)N(CCC(=O)Nc3ccc(C(=O)O)cc3)C2=O)cc1,i,nt,i,nt,i,0.849µM
Cc1ccccc1-c1nc2sc(C)c(C)c2c(=O)o1,i,nt,i,nt,i,7.57µM
COc1ccc(S(=O)(=O)N/N=C(/C)c2ccco2)cc1,?,nt,?,nt,2.51µM,16.9µM
O=C(COC(=O)CCNS(=O)(=O)c1ccccc1)Nc1ccc(OC(F)F)cc1,i,nt,i,nt,i,i
CCc1ccc(C(=O)Nc2cc3c(cc2Cl)OCCCO3)cc1,1.78µM,25.1µM,?,i,1.58µM,6.01µM
Cc1ccc(C)c(CN2C(=O)c3ccccc3S(=O)c3ccc(C(=O)N4CCN(c5ccccc5F)CC4)cc32)c1 (stereo not drawn),nt,0.63µM,nt,nt,nt,i
O=C(CSc1nnc(-c2ccccn2)o1)Nc1ccc(F)cc1,2µM,nt,?,nt,?,i
CCN(Cc1nc(-c2ccc(C)cc2)no1)C(=O)c1ccco1,i,nt,i,nt,i,i
O=C(OCC(=O)N1CCN(c2ccccc2)CC1)C1CCCN1S(=O)(=O)c1ccc(Cl)cc1 (stereo not drawn),i,nt,i,nt,i,i
Cc1cc(C)n(-c2cccc(F)n2)n1,i,i,i,i,i,i
COc1ccc2oc(C(=O)OCC(=O)N3CCCCC3C)c(C)c2c1 (stereo not drawn),nt,nt,i,nt,nt,nt

# Screening data: PubChem, National Center for Advancing Translational Sciences (NCATS)
